From PubChem
Pf Dd2 inh = blocks in vitro growth of P. falciparum Dd2. P. falciparum Dd2 growth, SYBR Green, 72 h. Potency, µM (series often up to 28.9 µM), inactives show at the top dose activity, negative = inhibition, most hits filed as inhibitors. hit rate 4.3% among 120,000; active = well fitted inhibition curve with a large enough effect;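 also: plate controls were DMSO vehicle for no effect and reference drug for full effect; nearly all actives have a fitted effect of over 65% in size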
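Readout: SYBR Green fluorescence, 485 nm excitation, 535 nm emission, after ~16 h lysis at 37C. Before that, Dd2-infected red cells (2.5% hematocrit) grew 72 h with compound, 29 uM top final concentration.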
* = called active by the depositor; i = inactive; [ ] = remark or other dose. Shown is part of a subset that was picked to be rich in hits. Potency is read from the fitted curve at half-maximal effect.

SMILES	Pf Dd2 inh
CCN(CC)Cc1cnc2c(C(=O)N[C@H](C(N)=O)C(C)C)cnn2c1	6%
COc1ccc(N2Cc3c(ncnc3N3CCC(O)CC3)N(C)CC2=O)cc1	-25%
CNC(=O)c1ccc2c(c1)OCCN(c1ccccc1)C2	i
CCC(CC)C(=O)N1CCC(Oc2nccnc2N(C)C)C1 (centres undefined)	-14%
Cc1cccc(C(=O)N2CCCCCNC(=O)[C@@H]3CCC[C@@H]32)c1	-17%
CC(=O)Nc1ccc(CN2CCCC3(Cc4ccccc4CNC3=O)C2)cc1 (centres undefined)	-16%
Cn1cc2c3c(cccc31)CN(C(=O)C1CCC1)CC2	-6%
O=C1c2[nH]nc(-c3ccccc3O)c2C(c2cccc(OCc3ccccc3)c2)N1CCO (centres undefined)	140%[5.79 µM]
Cn1ccnc1-c1ccc(N2CCC(C(O)Cc3ccccc3)CC2)nn1 (centres undefined)	-19%
CC(C)CCN(C)C1CCCc2ccccc21 (centres undefined)	7%[44.1 µM]
Cc1ccc(-n2nc(C)c([C@@H]3C=C[C@@H](NCc4ccc(F)cc4)C3)c2C)cc1Cl	3.5µM*
CCOC(=O)C1=C(C)N=C2SC=C(CC(=O)N3CCCC3)N2C1c1cc(OC)cc(OC)c1 (centres undefined)	-7%
COc1ccccc1N1CCN([C@@H]2[C@H](O)[C@H](CO)O[C@@H]2CNC(C)C)CC1	i
O=C(c1ccc2c(c1)N(Cc1c(F)cccc1Cl)C(=O)c1ccccc1S2)N1CCC2(CC1)OCCO2	10µM*
COc1cccc(Nc2cc3[nH]ccc3c(C(=O)NCc3c(C)cc(C)[nH]c3=O)n2)c1	11µM*
COCCO[C@H]1C(=O)N(C2CCN(C(=O)c3cc4ccccc4[nH]3)CC2)[C@H]1c1ccncc1	i
CN1CCN(C(=O)c2ccc(-c3ccc(N4CCSCC4)nc3)cc2)CC1	i
CCOc1ccc(C(=O)c2cn(CC(=O)Nc3ccc(OC)cc3)c3cc4c(cc3c2=O)OCCO4)cc1	25%
COc1ccc(-c2nc(CSCC(=O)N3CCN(c4ccccc4F)CC3)c(C)o2)cc1	6.3µM*
COc1ccc(CN2CCC3(CC2)CC(C)=NO3)cc1	-18%[44.1 µM]
O=C1NCCCCCCN(C(=O)c2cnccn2)[C@H]2C[C@H](c3nc(-c4cccnc4)no3)C[C@@H]12	-23%
COc1ccccc1-c1cc(-c2cccs2)nc2c(C)noc12	i
COc1ccc(C(=O)NCCn2cc(SCC(=O)Nc3ccc(C)cc3)c3ccccc32)cc1	-28%
COc1ccc(CN2C(=O)c3oc4ccccc4c(=O)c3C2c2ccc(O)c(OC)c2)cc1 (centres undefined)	-16%
CCNC(=O)N1CCCC(c2noc(COc3ccccc3)n2)C1 (centres undefined)	-12%
SMILES	Pf Dd2 inh
O=C(N[C@@H]1CCN(C(=O)c2ccc3cc[nH]c3c2)C[C@H]1O)c1cnccn1	1%
N#Cc1cccc(C(=O)NCc2nnc3ccc(-c4ccc(F)cc4)nn23)c1	i
COc1ccc(CCNc2nc(SCc3ccc(Cl)cc3)nc3ccccc23)cc1OC	-17%
O=C(Nc1ccc(F)c(Cl)c1)C1CCN(C(=O)c2ncn3c2COC(c2ccccc2)C3)CC1 (centres undefined)	-24%
CCCC(=O)NC1CCN(c2ccccc2)C1=O (centres undefined)	15%
O=C1NCCCCCCN(C(=O)Cc2ccccc2)[C@H]2CCCC[C@@H]12	i
Cc1cccc(N2C(=O)CSC23C(=O)N(Cc2cccc(C(F)(F)F)c2)c2ccccc23)c1 (centres undefined)	10µM*
COCCNC(=O)c1ccc2c(c1)N(C)C(CC(=O)N1CCNC(=O)C1)CO2 (centres undefined)	-19%
O=C(NC1CC1)c1ccc(Cn2c(SCc3ccc(F)cc3)nc3cccnc32)cc1	-2%
COc1ccc(-c2nc(C)nc3c2CCN(C(=O)c2ccccn2)CC3)cc1	0%
O=C1NC(=NC2CCCCC2)C2(CCCN(Cc3ccsc3)C2)N1c1cc(F)cc(F)c1 (centres undefined)	7.9µM*
O=C(CCCn1ccnc1)N1CCC2(CCC(=O)N(Cc3ccncc3)C2)CC1	18%
CCCS(=O)(=O)N1CC[C@@H](CC(=O)O)[C@@H](CC2=NCCc3cc(OC)ccc32)C1	-14%[44.1 µM]
COc1ccc(-c2nc3cc(C)ccn3c2NC(=O)c2ccc(C)c(C)c2)cc1	-7%
CCN1C(=O)C2(CCN(S(=O)(=O)Cc3ccc(Cl)cc3)CC2)c2ccccc21	i
O=C1CCCN1CCCN1C(=O)[C@H]2CN(Cc3ccccc3Cl)C[C@H]2C1=O	i
Cc1noc(-c2cn(C3CCN(C(=O)c4cccc(Cl)c4)CC3)nn2)n1	-25%
CC(=O)Nc1cccc2ccc(OCc3nnc(C(=O)N4CCC[C@@H]4c4ccc(Br)cc4)n3Cc3ccccc3)cc12	11µM*
COc1ccc(OC)c(Nc2sc(C(=O)c3ccccc3)c(N)c2S(=O)(=O)c2ccccc2)c1	8.9µM*
CN1CC(=O)N(c2ccccc2)Cc2c(NC3CCC3)ncnc21	-3%[44.1 µM]
Cn1cc(S(=O)(=O)c2ccccc2)c(=O)c2cc(F)c(N3CCN(c4ccccc4)CC3)cc21	7.1µM*
COCC1CN(C(C)=O)CC12CCN(Cc1ccc(F)cc1)CC2 (centres undefined)	9%
Cc1ccc(C)c(Cn2c3ccccc3c3cnn(CC(=O)NC(C)c4ccccc4)c(=O)c32)c1 (centres undefined)	27%
CCC(CC)NC(=O)C1CCCN(S(C)(=O)=O)CCC(=O)NCC1 (centres undefined)	8%
Cc1ccc(Cn2cc(-c3ccncc3)cc2C(=O)NCC2CC2)cc1	11µM*
SMILES	Pf Dd2 inh
O=C1CO[C@H]2CCN(Cc3cccc(OC(F)(F)F)c3)CC[C@@H]2N1Cc1ccccc1	i
C#CCN(C)C(=O)[C@@H]1CCCN1[C@@H](C(=O)NC)c1ccccc1F	25%[44.1 µM]
Cc1nc(N2CCC(NC(=O)c3ccccc3Cl)CC2)cc(C(F)(F)F)n1	i
CCO[C@H]1CN(C(=O)CSc2ccc(Cl)cc2)C[C@@H]1O	4%
CC(C)COc1cc(=O)n2c(c1C(=O)N1CCN(c3ccccn3)CC1)CCCCC2	-6%
O=C(Nc1cccc(F)c1)C1CCN(C(=O)N2CC3CC(C2)[C@H]2CCCC(=O)N2C3)CC1 (some centres undefined)	-18%
COc1ccc(NC(=O)N2CCCC(Cc3nncn3C)C2)cc1 (centres undefined)	8%
CN1C[C@H](O)C[C@H]1c1nnc2n1CCN(C(=O)c1ccsc1)CC2	25%
Cc1cccc2ncc(C(=O)N3CC[C@H](CO)[C@@H](O)C3)c(=O)n12	-11%
CC(C)c1ccc(C2Sc3ccccc3NC3=C2C(=O)c2ccccc23)cc1 (centres undefined)	3.5µM*
CCOc1ccc(-c2cn3c(n2)sc2cc(C(=O)NCCCN4CCCCC4)ccc23)cc1	2.5µM*
Cc1nn(-c2ccccc2)c(Oc2ccccc2F)c1CCC(=O)NCc1ccco1	7.9µM*
O=C1NCCCCCCN(C(=O)c2ccncc2)[C@H]2CCCC[C@@H]12	-10%
COc1ccc(N2CCN(C(=O)CSc3nc(-c4ccccc4)no3)CC2)cc1	2.8µM*
CC(C)CN1CCN(C2CCOC3(CCN(C(=O)c4cccs4)CC3)C2)CC1 (centres undefined)	-15%
CCCN1CCCC12Cc1ccccc1CN(C(=O)CCNC(C)=O)C2 (centres undefined)	-9%
Cn1c(=O)c2c(-c3cccc(Br)c3)n(C(C)(C)CO)cc2n(C)c1=O	-5%
O=C(C1CC1)N1CC[C@](O)(c2ccccc2)[C@H](N2CCCC2)C1	i[5.79 µM]
